Experimental findings from PubChem BioAssay (EPA / NIEHS) are described below.

Structures are written as SMILES. Active and inactive are the calls of the source. How the source made its calls: active means hit-call score of the fitted dose curve at least 0.9, where 1 is the maximum; inactive means score below 0.9.

Chain of Cellular tumor antigen p53 (Homo sapiens) (P04637 whole entry, looked up): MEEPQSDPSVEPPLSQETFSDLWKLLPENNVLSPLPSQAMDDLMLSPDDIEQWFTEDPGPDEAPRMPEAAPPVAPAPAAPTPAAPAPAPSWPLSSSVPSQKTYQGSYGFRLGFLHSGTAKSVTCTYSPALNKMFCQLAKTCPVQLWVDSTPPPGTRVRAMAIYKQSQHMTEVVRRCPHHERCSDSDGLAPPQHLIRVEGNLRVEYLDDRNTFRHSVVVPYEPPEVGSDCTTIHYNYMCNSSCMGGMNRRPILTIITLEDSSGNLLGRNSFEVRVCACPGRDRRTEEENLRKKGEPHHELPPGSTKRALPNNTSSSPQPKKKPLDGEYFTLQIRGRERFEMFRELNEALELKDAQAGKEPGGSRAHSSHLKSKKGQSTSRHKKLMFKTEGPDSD

Read-out in this experiment: Cellular tumor antigen p53 (Homo sapiens) (UniProt P04637)
In words: LTEA_HepaRG_TP53: Life Technologies and Expression Analysis (LTEA) Assay for Tumor Protein P53 (TP53) using HepaRG (AID 2283537). The note with it: mRNA level, 48 h; actives raise or lower the signal. The method, then:
LTEA_HepaRG is a cell based, multiplexed-readout assay that uses HepaRG, a human liver cell line, with measurements taken at 48 hours after chemical dosing on a 96-well plate.LTEA_HepaRG_TP53 is one of 102 assay component(s) measured in the LTEA HepaRG cell culture assay. It is a marker of Oxidative Stress.Data from the assay component LTEA_HepaRG_TP53 was analyzed into 1 endpoint. This assay endpoint, LTEA_HepaRG_TP53, was analyzed with bidirectional fitting relative to DMSO as the negative control and baseline of activity. Using a type of inducible reporter, measures of mRNA induction for gain or loss-of-signal activity can be used to understand regulation of transcription factor activity. To generalize the intended target to other relatable targets, this assay endpoint is annotated to the dna binding intended target family, where the subfamily is tumor suppressor.
A total of 1060 chemcials from the ToxCast library were tested in eight-point concentration-response experiments. Cell culture and cytotoxicity assays were conducted at Thermo Fisher Scientific's Custom Services facility (Madison, WI). A single lot of human HepaRG cells (Thermo Fisher Scientific, Frederick, MD) was used for the cell culture experiments. 96-well format collagen type I coated plates of human HepaRG cells were prepared using established methods. Briefly, cryopreserved HepaRG cells were thawed, plated at a density of approximately 100,000 cells/well in HepaRG Thaw, Plate, and General Purpose media (HPRG770, Thermo Fisher Scientific), and incubated for 48 hours. 0.5% DMSO was selected as vehicle control to balance the requisite need of DMSO in HepaRG cultures to maintain differentiation (for example, baseline metabolism, proportions of hepatocytes vs. cholangiocytes), while enabling further hepatic receptor pathway activation (for example, PXR and CAR) in response to chemical exposure. 48 hours after plating, the culture medium was replaced with HepaRG Serum-Free Incudtion Media. Cells were exposed to each test chemical in duplicate and maintained in CO2 incubators for another 48 hours. Chemical plates were thawed to room temperature and 200x concentrations of treatment groups were prepared. 8-point conentration-reponse curves were made with the highest exposure at 100 uM, followed by half-log dilutions, all in 0.5% DMSO. Each test plate contained variouse controls, induction positive controls (1mM phenobarbital), cytotoxicity positive controls ([…] aflatoxin B1), vehicle controls (0.5% DMSO), and total lysis controls (0.5% DMSO). Cell morphology images were taken using an Essen IncuCyte FLR automated microscope, with six 96-well plates imaged in about 24 minutes. Images were captured and exported and JPEG files. Spent culture media was transfered to black-well plates for the LDH assay, and remaining media was sorted at -80 C for later use. Cells were treated with RLT buffer and frozen until shipped for gene expression analysis. Total RNA was isolated from the cell suspension in 75 uL of Buffer RLT (Qiagen, Germantown, MD 20874) by Quintiles/Expression Analysis (Durham, NC) using a custom isolation procedure. Total RNA from each plate well was transferred to a preamplification plate. Fluidigm's 96.96 Dynamic ArrayTM (Fluidigm, Amsterdam, the Netherlands) technology was used for gene expression analyses by quantitative reverse transcription polymerase chain reaction (qRT-PCR, performed by Quintiles/Expression Analysis, Durham, NC)89. Standard TaqManTM Assays (Applied Biosystems/ThermoFisher Scientific, Foster City, CA) were used to assess the expression of 93 genes selected based on their selectivity and sensitivity to important hepatic receptors known to be modulated by environmental chemicals; importance in human hepatocyte functionality; and hepatotoxicity. […]
In general, AC50 refers to the concentration at which the activity in the assay is half-maximal. In the case of `CCOc1nc(C(Cl)(Cl)Cl)ns1`, the AC50 is 1.01 µM (active).
In the case of `CC(C)N1C(=O)c2ccccc2NS1(=O)=O`, the compound was called inactive.
On the same count and under the same terms, next, `C=C(C)CN(CC)c1c([N+](=O)[O-])cc(C(F)(F)F)cc1[N+](=O)[O-]`: “inactive”; `N#Cc1c(Cl)cccc1Cl`: “inactive”.
As to `O=P(O)(O)CCCl`, the AC50 was 0.254 µM (active).
Turning to `CCCCC(C#N)(Cn1cncn1)c1ccc(Cl)cc1` (stereo not given), the compound was classed as inactive.
Turning to `CO/N=C(/C1=NOCCO1)c1ccccc1Oc1ncnc(Oc2ccccc2Cl)c1F`, the AC50 is 27.1 µM (active).
Take `CC1(C)C(C(=O)OC(C#N)c2cccc(Oc3ccccc3)c2)C1(C)C` (stereo not given): the call was inactive.
In the case of `COc1cc(Cl)c(OC)cc1Cl`, the call was inactive.
Take `COC(=O)NC(=S)Nc1ccccc1NC(=S)NC(=O)OC`: the result was inactive.
Same read-out and setting: next, `CNC(=O)N(C)c1nnc(C(C)(C)C)s1`: “inactive”; `CC(C)Oc1cccc(NC(=O)c2ccccc2C(F)(F)F)c1`: “inactive”.
Turning to `COCC(=O)N(c1c(C)cccc1C)C(C)C(=O)OC` (stereo not given), the result was inactive.
In the case of `COc1cc(OC)nc(NC(=O)NS(=O)(=O)c2ncccc2OCC(F)(F)F)n1`, the outcome was inactive.
Same read-out and setting: the result for `Cc1cc(C)nc(Nc2ccccc2)n1` reads “inactive”; that for `COc1ccc(-c2ccccc2)cc1NNC(=O)OC(C)C`, “inactive”; that for `Nc1c(Cl)c(Cl)nc(C(=O)O)c1Cl`, “inactive”.
As for `CCCC(=NOCC)C1=C(O)CC(CC(C)SCC)CC1=O` (stereo not given), the compound was classed as inactive.
With `COCC(C)N(C(=O)CCl)c1c(C)csc1C` (stereo not given), the result was inactive.
In the case of `COP(=S)(OC)Oc1ccc([N+](=O)[O-])c(C)c1`, the outcome was inactive.
For `CC(C)C1(C)N=C(c2ncccc2C(=O)O)NC1=O` (stereo not given), the call was inactive.
As to `CC(C)(C)C(=O)C(Oc1ccc(Cl)cc1)n1cncn1` (stereo not given), the result was inactive.
With `COP(=S)(OC)SCn1nnc2ccccc2c1=O`, the compound was classed as inactive.
Take `Clc1cccc(C(Cl)(Cl)Cl)n1`: the compound was called inactive.
Regarding `CCOP(=S)(OCC)Oc1nc(Cl)n(C(C)C)n1`, the compound was classed as inactive.
Regarding `CCSC(=O)N1CCCCCC1`, the call was inactive.
On to `COC(=O)N(C(=O)N1CO[C@@]2(C(=O)OC)Cc3cc(Cl)ccc3C2=N1)c1ccc(OC(F)(F)F)cc1`, for which the result was inactive.
Turning to `CNC(=O)Oc1cccc2ccccc12`, the compound was called inactive.
As for `CC1(C)CCC(=Cc2ccc(Cl)cc2)C1(O)Cn1cncn1` (stereo not given), the outcome was inactive.
On the same count and under the same terms, the result for `Cc1cnc(C2=NC(C)(C(C)C)C(=O)N2)c(C(=O)O)c1` (stereo not given) reads “inactive”.
`OC(c1ccc(Cl)cc1)(c1ccc(Cl)cc1)C(Cl)(Cl)Cl`: the concentration at half-maximal activity (AC50) is 50 µM (active).
`CCNP(=S)(OC)O/C(C)=C/C(=O)OC(C)C` (stereo not given): the result was inactive.
Regarding `CCOC(=O)C(C)OC(=O)c1cc(Oc2ccc(C(F)(F)F)cc2Cl)ccc1[N+](=O)[O-]` (stereo not given), the result was inactive.
Regarding `CCOc1nc(F)cc2nc(S(=O)(=O)Nc3c(Cl)cccc3Cl)nn12`, the compound was called inactive.
`CCN(CC)c1nc(C)cc(OP(=S)(OC)OC)n1`: the outcome was inactive.
Turning to `COC(=O)c1c(C(F)F)nc(C(F)(F)F)c(C2=NCCS2)c1CC(C)C`, the compound was called inactive.
For the compound `N#Cc1c[nH]cc1-c1cccc2c1OC(F)(F)O2`, the half-maximal activity concentration (AC50) was 71.3 µM (active).
Consider `O=c1n(Cl)c(=O)n(Cl)c(=O)n1Cl`, for which the call was inactive.
Same read-out and setting: the result for `C=CCOC(=O)C(C)(C)OC(=O)c1cc(-n2c(=O)cc(C(F)(F)F)n(C)c2=O)ccc1Cl` reads “inactive”; that for `Cc1c(COC(=O)[C@@H]2[C@H](/C=C(\Cl)C(F)(F)F)C2(C)C)cccc1-c1ccccc1`, “inactive”.
